Source: PubChem (National Center for Advancing Translational Sciences (NCATS))
Pf growth 96h = P. falciparum growth inhibition at 96 hour, primary screen for plastid delayed-death inhibitors; Potency, µM (highest dose often 28.7 µM), for the others: top-dose activity change, negative = inhibition, hits mostly inhibitors; P. falciparum luciferase reporter growth, 96 h; 320,000 compounds, 6.9% hits; further: on the % scale 0 is the no-effect control and ±100 the full control effect
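Luminescence readout: decreased luciferase signal marks inhibited growth of reporter-expressing P. falciparum in infected red cells (2% hematocrit, 0.05% parasitemia final), exposed to compound two generations (96 h, 37 C, 5% CO2).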
Pf growth 48h = P. falciparum growth inhibition at 48 hours (one generation); Potency, µM (top dose mostly 28.7 µM), for the others: top-dose activity change, negative = inhibition, hits mostly inhibitors; 310,000 compounds, 5.9% hits; P. falciparum luciferase growth in erythrocytes, 48 h; further: on the % scale 0 is the no-effect control and ±100 the full control effect
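Growth was read as firefly luciferase luminescence after a 48 h, 37 C, 5% CO2 exposure of compounds to reporter-bearing P. falciparum cultures (0.1% parasitemia, 2% hematocrit final) in Albumax-supplemented RPMI 1640.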
HCV inhibitor = blocks hepatitis C virus. Huh7.5.1 HCVcc-Cre infection, luciferase reporter, 44 h. Potency, µM (top dose mostly 41.8 µM), without a hit: at the top dose activity change, negative = inhibition, usual class: inhibitors. 340,000 compounds, 3.4% hits; further: on the % scale 0 is the no-effect control and ±100 the full control effect
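HCVcc-Cre virus at an moi near 0.5 was added right after compound to cells cultured 4 h from seeding (1,000 cells/well). Luciferase activity was determined 44 h later, 15 min after substrate addition at RT.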
Vaccinia mCherry = inhibitors of vaccinia virus infection (mCherry reporter signal) | Vaccinia virus mCherry reporter infection, fluorescence | Potency, µM (series often up to 36.5 µM), for the others: at the highest dose activity change, negative = inhibition, usual class: inhibitors | 310,000 compounds, 0.63% hits; calls by dose curve; tested in A549 cells; further: on the % scale 0 is the no-effect control and ±100 the full control effect; nearly all actives have a fitted effect of over 35% in size
NS1 inh = influenza NS1 inhibition | AID 2326 | 270,000 compounds, 0.4% hits | Potency, µM (titrated, usually from 46.1 µM), for inactives: top-dose activity, positive = more growth; calls by dose curve; further: actives are rising curves; nearly all actives have a fitted effect of over 50% in size
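A cell-based growth assay was used: compounds that relieve NS1-induced slow growth of budding yeast raise OD600. Assay medium was yeast nitrogen base with ammonium sulphate and -URA supplement, pH 6.0, with 2% galactose.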
VACV Venus inh = vaccinia inhibition (Venus reporter). Potency, µM (highest dose often 36.5 µM), for inactives: at the highest dose activity change, negative = inhibition, actives largely listed as inhibitors. AID 720580. Vaccinia virus Venus reporter expression, fluorescence. 330,000 compounds, 0.46% hits; calls by dose curve; tested in A549 cells; further: on the % scale 0 is the no-effect control and ±100 the full control effect; nearly all actives have a fitted effect of over 30% in size
* = called active by the depositor; i = inactive; ? = inconclusive; / = no result shown. Rows were chosen to be rich in hits. Some 11% of all compounds tested hit in one or more screens of this group. Unless noted, the call rests on the fitted dose curve; in most records, active means well fitted inhibition curve with a large enough effect; inconclusive means small, poorly fitted or top-dose-only effect, or another doubt; inactive means no such curve, though single readings can be large or run the other way. Potency means the concentration at half of the fitted maximal effect.

SMILES	Pf growth 96h	Pf growth 48h	HCV inhibitor	Vaccinia mCherry	NS1 inh	VACV Venus inh
COCCSc1ccccc1C(=O)Nc1cc([N+](=O)[O-])ccc1OC	?	-4%	7.9µM*	-6%	1%	-12%
CCc1ccc(NC(=O)C2CCCN(S(=O)(=O)c3c(C)[nH]c(=O)[nH]c3=O)C2)cc1 (stereo not given)	30%	?	?	-15%	/	-3%
CCn1c(=O)cc(SCC(=O)N2CCN(C)CC2)c2ccccc21	0.066µM*	/	?	-15%	-2%	-11%
O=C(NCc1nnc2n1CCN(Cc1ccccc1C(F)(F)F)CC2)c1ccncc1	/	/	/	i	/	-8%
O=C(CSc1ccc(F)cc1)NCCSc1ccccc1	-14%	52%	14%	-15%	/	-10%
CCc1cc2c(=O)[nH]c(-c3ccccn3)nc2s1	3.3µM*	?	?	2.8µM*	-88%	?
Cn1ccc(C(=O)OCC(=O)Nc2ccccc2)n1	48%	31%	18%	-6%	-5%	-3%
CCN(CC(=O)Nc1ccc(C#N)cc1)CC(=O)Nc1ccc2c(c1)OCCO2	/	/	/	-4%	/	-9%
O=C(c1ccc2c(=O)n(C3CCCC3)c(=S)[nH]c2c1)N1CCN(C2CCCCC2)CC1	0%	8%	13%	-16%	-13%	-2%
CC(=O)NC1=CC(=O)c2nonc2C1=O	/	/	/	1.6µM*	/	1.8µM*
Cn1c(CCC(=O)O)nc2cc(S(=O)(=O)N3CCCC3)ccc21	/	/	14%	i	/	-2%
Cc1ccc(Cn2cccc2C2=NC(C)CO2)cc1 (stereo not given)	?	/	7%	/	-6%	/
CC(=O)Nc1ccc(S(=O)(=O)N2CCc3c(Cl)cccc3C2)cc1	15µM*	/	?	-44%	-9%	-26%
O=C(NCCN1CCOCC1)c1ccc(Cl)c([N+](=O)[O-])c1	290%	0%	-1%	-20%	0%	-2%
COC(=O)C1=C(c2ccc(F)cc2OCc2ccccc2)C[C@@H]2CC[C@H]1N2C(=O)NCCCOC(C)C	?	9.3µM*	?	-14%	/	?
O=C(Nc1ccccc1N1CCCC1)C1CCN(S(=O)(=O)c2cccc(C(F)(F)F)c2)CC1	10µM*	12µM*	?	?	/	-12%
CCn1ccnc1CN1CCCC(C(=O)c2cc(C)c(OC)c(C)c2)C1 (stereo not given)	?	12µM*	?	/	0%	/
COc1cccc(CNC(=O)C2CC(=O)N(c3ccc4c(c3)OCCO4)C2)c1 (stereo not given)	-11%	12%	4%	-14%	/	-19%
COc1cc(CNS(=O)(=O)c2ccc3c(c2)CC(C)N3C(C)=O)cc(OC)c1OC (stereo not given)	5.9µM*	?	-21%	-3%	-3%	-16%
Cc1nn(C)c(C)c1S(=O)(=O)N(CC(=O)NCc1cccs1)c1ccc(C(C)C)cc1	9.3µM*	1%	-9%	i	-88%	-7%
Cc1nn(-c2cc(N3CCCCCC3)ccc2[N+](=O)[O-])c(=O)c2ccccc12	/	?	13µM*	/	10%	/
COc1ccc2cc(C(C)C(=O)N3CCC(C)CC3)ccc2c1 (stereo not given)	?	?	-23%	2%	-107%	-20%
O=S1(=O)C[C@H](N2CCCC2)[C@@H](COCc2ccccc2)N1	/	/	/	-2%	/	-3%
CCN(CC)C(=O)CSc1nc2ccccc2c(=O)n1CCC(=O)NCc1ccc(F)cc1	?	9.3µM*	?	/	7%	/
Cc1ccccc1OCc1ccc(-c2nc(C#N)c(N3CCN(C)CC3)o2)o1	/	/	/	-14%	/	-1%
SMILES	Pf growth 96h	Pf growth 48h	HCV inhibitor	Vaccinia mCherry	NS1 inh	VACV Venus inh
Cc1ccc(S(=O)(=O)NCC(=O)OCc2ccccc2Br)cc1	9.3µM*	40%	24%	i	-61%	-15%
COc1ccc(C2C(O)C(c3c[nH]c4ccccc34)=NN2C(=O)CCl)cc1 (stereo not given)	?	2.9µM*	0.56µM*	?	19%	?
Cc1ccccc1N/C(=N/S(=O)(=O)c1cc(F)ccc1F)c1ccccc1	3%	-19%	-2%	/	19%	/
COc1ccc(S(=O)(=O)CC2(O)CCN(C(=O)CC(C)C)CC2)cc1	8%	9.3µM*	7%	-11%	/	-6%
CCOC(=O)C[n+]1ccc2c([nH]c3ccccc32)c1C	10µM*	-21%	-5%	-10%	8%	-3%
COc1ccc(N2CCC(CNC(=O)Nc3cccc(OC)c3)C2)cc1 (stereo not given)	-27%	/	/	-19%	3%	-8%
CSCCC(NC(=O)c1ccco1)C(=O)N1CCN(C(c2ccccc2)c2ccccc2)CC1 (stereo not given)	2.1µM*	8.3µM*	?	-14%	/	1%
COc1ccccc1CNC(=O)c1cc2cc(S(=O)(=O)N3CCCCC3)ccc2n1C	/	/	/	-17%	/	-13%
Cc1ccc(-c2c3c(nc4sc(C(N)=O)c(N)c24)CCCC3)o1	-11%	-7%	-15%	-20%	-11%	-12%
CC(=NCCCn1ccnc1)c1c(O)n(C)c(=O)n(C)c1=O	10µM*	27%	4%	/	0%	/
CC(=O)c1ccc(NC(=O)C2CCCN(S(=O)(=O)c3c(C)[nH]c(=O)[nH]c3=O)C2)cc1 (stereo not given)	4.1µM*	157%	27%	-7%	/	-9%
CCCCNC(=O)N1CCN(c2ccccc2OCC)CC1	?	-16%	3%	i	0%	-11%
CN(C)c1ccc(C=c2c3ccccc3n3c2c2c([n+]3C)CCCC2)cc1	/	/	?	3.2µM*	/	6.3µM*
O=C(Nc1ccc2c(c1)nc1n2CCN(Cc2ccccc2)C1)NC1CCCCC1	-14%	/	-17%	-3%	10%	-3%
COC(=O)C1=C(c2cccc(C#N)c2)C[C@@H]2CC[C@H]1N2C(=O)NCc1cc(C)oc1C(F)(F)F	?	12µM*	?	-29%	/	-29%
NC(=S)N/N=C1\CCOc2ccc(F)cc21	?	?	-6%	1.8µM*	11%	0.89µM*
O=c1cc(CN2CCN(c3ccccc3)CC2)c2cc(O)c(-c3ccccc3)cc2o1	3.3µM*	2.6µM*	-1%	/	-5%	-17%
COc1ccc(CNC(=O)CN(c2ccc(OC)cc2)S(=O)(=O)c2c(C)[nH]c(=O)[nH]c2=O)cc1	?	18%	20%	-19%	-13%	-1%
CN(C(=O)c1ccc(OC2CCN(CCc3ccccc3)CC2)cc1)C1CCOC1 (stereo not given)	?	-5%	2%	?	5%	-3%
O=C(Nc1ccc(N2CCOCC2)cc1)c1ccc(Br)o1	9%	127%	-16%	-32%	0%	-10%
